Measurements from PubChem BioAssay AID1053122 (Broad Institute, 2014).
Potency and affinity values are given separately. Activity calls are given as the source filed them.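 How the source made its calls: active means CTGF level falls with dose and the fitted half-maximal dose is at most twice the top valid dose; inconclusive means flat fit with 30 to 70% drop, or a poor fit; inactive means the rest.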

Test: CTGF mRNA reduction in DLD1 cells – cell-based, DLD1 colon cancer, RT-qPCR, cherry-pick, dose response (AID 1053122)
Details: DLD1 CTGF mRNA (YAP1 pathway), 24 h; series mostly up to 26 µM

| Compound | outcome |
| --- | --- |
| COc1cccc(-c2ccc([C@@H]3[C@@H](CO)N4CCCCN(C(=O)Cc5ccncc5)C[C@@H]34)cc2)c1 | inactive |
| O=C(Cc1ccncc1)N1CCCCN2[C@H](CO)[C@@H](c3ccc(C#Cc4ccccc4F)cc3)[C@H]2C1 | inactive |
| COc1cccc(-c2ccc([C@@H]3[C@H]4CN(C(=O)Cc5ccncc5)CCCCN4[C@H]3CO)cc2)c1 | inactive |
| COc1cccc(-c2ccc([C@@H]3[C@H](CO)N4CCCCN(C(=O)Cc5ccncc5)C[C@@H]34)cc2)c1 | inactive |
| COc1cccc(-c2ccc([C@H]3[C@@H](CO)N4CCCCN(C(=O)Cc5ccncc5)C[C@@H]34)cc2)c1 | inactive |
| COc1cccc(-c2ccc([C@H]3[C@H](CO)N4CCCCN(C(=O)Cc5ccncc5)C[C@@H]34)cc2)c1 | inactive |
| O=C(Cc1ccncc1)N1CCCCN2[C@@H](CO)[C@@H](c3ccc(C#Cc4ccccc4F)cc3)[C@@H]2C1 | inactive |
| O=C(Cc1ccncc1)N1CCCCN2[C@H](C1)[C@@H](c1ccc(C#Cc3ccccc3F)cc1)[C@@H]2CO | inactive |
| COc1cccc(-c2ccc([C@@H]3[C@@H](CO)N4CCCCN(C(=O)Cc5ccncc5)C[C@H]34)cc2)c1 | inactive |
| COc1cccc(-c2ccc([C@H]3[C@@H](CO)N4CCCCN(C(=O)Cc5ccncc5)C[C@H]34)cc2)c1 | inactive |
| O=C(Cc1ccncc1)N1CCCCN2[C@H](CO)[C@H](c3ccc(C#Cc4ccccc4F)cc3)[C@H]2C1 | inactive |
| O=C(Cc1ccncc1)N1CCCCN2[C@H](CO)[C@@H](c3ccc(C#Cc4ccccc4F)cc3)[C@@H]2C1 | inactive |
